Data from PubChem BioAssay AID651784 (National Center for Advancing Translational Sciences (NCATS), 2012).
Results filed as inconclusive are left out. Active and inactive are the calls of the source. The call rests on the fitted dose curve; in most records, active means well fitted inhibition curve with a large enough effect; inconclusive means small, poorly fitted or top-dose-only effect; inactive means no such curve, though single readings can be large or run the other way.

Experiment: Acumen qHTS Assay for Inhibitors of the mTORC1 Signaling Pathway in MEF (Tsc2-/-, p53-/-) Cells: Hit Validation;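 further: phospho-rpS6 Ser235/236 immunofluorescence normalized to propidium iodide cell count; nearly all actives have a fitted effect of over 65% in size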;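 on activity change, negative = inhibition: cells exposed to compound for 24 hours; plate controls were DMSO for no effect and 7.5 nM rapamycin control for full effect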
Settings: Acumen imaging; activity change, negative = inhibition: at 37.3 µM (top of the series)
Potency means the concentration at half of the fitted maximal effect.

Row | SMILES | Potency | activity change, negative = inhibition
1 | Cc1ccc(CS(=O)(=O)c2ncc(Cl)c(C(=O)Nc3nnc(C(C)C)s3)n2)cc1 | 5.85 µM (active) | –
2 | CCOc1c(Br)cc(C2CC(=O)Nc3cc4c(cc32)OCO4)cc1OC (stereo not drawn) | – | -47.7%
3 | CCCCOc1cccc(C(=O)N(Cc2cccs2)c2ccc(OC)cc2)c1 | 16.5 µM (active) | –
4 | COc1ccc(C(=O)Nc2ccc(OCc3cc(=O)n4ccccc4n3)cc2)cc1 | – | 7.16%
5 | COc1ccc(CNC(=O)Cn2c(SCC(=O)Nc3ccc(C)c(C)c3)nc3ccccc32)cc1 | – | -79.6%
6 | Cc1ccc(-c2nn(C)c(=O)c3ccccc23)cc1S(=O)(=O)NCCCN(C)C | – | 5.39%
7 | CCc1ccc(-n2c(=O)c3c4c(sc3n(CC(=O)c3ccc(F)cc3)c2=O)CCC4)cc1 | – | -153%
8 | Cc1nn(CC(=O)N2CCN(c3ccccc3F)CC2)c(=O)c2cccn12 | – | 2.89%
9 | Cc1ccc2[nH]c(=O)c3cc(C(=O)NCCCN4CCC(C)CC4)sc3c2c1 | 13.1 µM (active) | –
10 | CCCCOC(=O)c1ccc(NC(=O)c2ccc3c(c2)CCN3S(=O)(=O)c2ccccc2)cc1 | – | -14.2%
11 | CS(=O)(=O)N(CC(=O)NCCc1ccccc1)c1cc(C(F)(F)F)ccc1Cl | – | 30.3%
12 | Cc1ccccc1CN1C(=O)C(O)(CC(=O)c2cccc(Br)c2)c2ccccc21 (stereo not drawn) | – | -20%
13 | CCC(C)NC(=O)c1sc2nc(C)c(C(=O)Nc3ccc(C)cc3C)c(-c3ccc(Cl)cc3)c2c1N (stereo not drawn) | – | -10.2%
14 | O=C(COc1ccc(F)cc1)Nc1ccc(Cl)c(-c2nc3ccccc3[nH]2)c1 | – | -4.39%
15 | CCCCN1C(=O)C(O)(c2c(C)[nH]c3ccccc23)c2cc(Br)ccc21 (stereo not drawn) | – | -47%
16 | CCCCS(=O)(=O)c1oc(-c2cccs2)nc1S(=O)(=O)c1ccccc1 | 2.07 µM (active) | –
17 | CCCC1=Nc2cc(C(=O)NC3CCCC3)ccc2Sc2ccc(C)cc21 | 1.17 µM (active) | –
18 | COc1ccc(N(C)C(=O)c2cc(S(=O)(=O)N3CCc4ccccc43)cn2C)c(OC)c1 | – | 18.7%
19 | CCOC(=O)N1CCN(Cc2nc3cc(NC(=O)c4ccccc4OC)ccc3n2C(C)C)CC1 | – | -28.8%

Row | SMILES | Potency | activity change, negative = inhibition
20 | Nc1nc(Nc2ccccc2F)sc1C(=O)c1ccc(Cl)cc1 | – | -5.15%
21 | CC(C)(C)C1CCc2c(sc(NC(=O)C3c4ccccc4Oc4ccccc43)c2C(N)=O)C1 (stereo not drawn) | – | -15.3%
22 | Cc1ccc(NC(=O)COc2ccc(-c3nn(C)c(=O)c4ccccc34)cc2)c(C)c1 | – | -44.6%
23 | CC(C)OCCCn1c(=O)c2ccccc2n2c(-c3ccc(F)cc3)nnc12 | – | 17.3%
24 | COc1ccc(C)cc1NC(=O)CCNS(=O)(=O)c1cccc2nonc12 | – | 5.15%
25 | Cc1ccc(NC(=O)CCNS(=O)(=O)c2cccc3nonc23)cc1Cl | – | 5.73%
26 | COC(=O)c1ccccc1NC(=O)Cn1c(=O)n(-c2ccc(C)cc2)c(=O)c2ccccc21 | 5.85 µM (active) | –
27 | Cc1ccc(-c2csc(-c3cc4c([nH]c3=O)CC(c3ccccc3)CC4=O)n2)cc1 (stereo not drawn) | 0.927 µM (active) | –
28 | Cc1ccccc1CN1C(=O)C(O)(CC(=O)c2ccccc2)c2cc(Cl)ccc21 (stereo not drawn) | – | -65.2%
29 | COCCCNC(=O)c1ccc(CSc2nc3cccnc3n2Cc2ccc(OC)cc2)cc1 | – | 2.82%
30 | Cc1cc(C)cc(OCC(=O)Nc2cccc(-c3nc4ccccc4[nH]3)c2)c1 | – | -6.64%
31 | COc1ccc(-c2[nH]nc3nc(-c4cc(OC)c(OC)c(OC)c4)cc(C(=O)O)c23)cc1 | – | 15.4%
32 | CCS(=O)(=O)c1ncc(Cl)c(C(=O)NCc2ccc(OC)cc2)n1 | 6.56 µM (active) | –
33 | O=C(CS(=O)(=O)c1cccc2nsnc12)NCc1ccc(Cl)cc1 | – | 10.4%
34 | COc1ccc(-c2cc(C(F)(F)F)nc(S(=O)(=O)CCCC(=O)Nc3ccccc3C(F)(F)F)n2)cc1OC | 13.1 µM (active) | –
35 | CCOc1cc(C2CC(=O)Nc3cc4c(cc32)OCCO4)ccc1O (stereo not drawn) | – | 3.9%
36 | COc1ccc(Nc2cc(C)nc(-n3nc(C)cc3C)n2)cc1Cl | 0.147 µM (active) | –
37 | CC(C)CCNc1nc(Nc2ccccc2)c2cnn(C)c2n1 | – | 17.1%
38 | CCCCOCc1cc(CN2CCN(c3cccc(Cl)c3)CC2)c(O)c2ncccc12 | 2.61 µM (active) | –
